# Screening results deposited in PubChem BioAssay by National Center for Advancing Translational Sciences (NCATS).
# Compounds with a hit are over-represented: about 0.53% of the library has one in this group of screens.
# Tb PGK inh – inhibitors of T. brucei phosphoglycerate kinase. PGK/GAPDH coupled, Kinase-Glo luminescence, 60 min. Potency, µM (series often up to 57.5 µM), for inactives: at the highest dose activity change, negative = inhibition, usual class: inhibitors. 0.043% of 380,000 active. AID 602233; also: potency is read from the fitted curve at half-maximal effect; nearly all actives have a fitted effect of over 60% in size
#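 Luminescent ATP detection (Kinase-Glo Plus) follows a 60-minute room-temperature incubation, with wells lacking PGK as controls. Buffer: 100 mM TEA (pH 7.6), 5 mM MgCl2, 0.01% Tween-20. Coupling enzyme GAPDH (100 nM final) supplies unstable 1,3-BPG in-well.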
# USP1 inh – blocks the human USP1/UAF1 deubiquitinase complex | recombinant USP1/UAF1, Ub-Rhodamine cleavage fluorescence | O94782 | AID 743255 | 0.23% of 390,000 active | Potency, µM (highest dose often 57.1 µM), for the others: at the top dose activity change, negative = inhibition, most hits filed as inhibitors; also: potency is read from the fitted curve at half-maximal effect; nearly all actives have a fitted effect of over 60% in size
#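 1 nM enzyme complex + cpd, 15 min RT; start with Ub-Rho 150nM final; kinetic fluorescence ex 480/em 540, 6 reads q60 s. Buffer 50mM HEPES pH 7.8, 0.5mM EDTA, 0.1 mg/ml BSA, 1mM TCEP, 0.01% Tween-20.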
# PI4K2A inh – PI4K2A (human) kinase inhibition. AID 1346378. purified PI4K2A, ADP-Glo luminescence, 1 h; hits give low values. activity change, negative = inhibition, % at 76.9 µM. 0.13% of 420,000 active; in the data active = activity change below about -50%; inconclusive = mostly about -30% to -49%;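 also: -100% = wells without enzyme as full effect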
#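 ADP-Glo luminescence measured ADP generated by PI4K2A enzyme (4 ug/mL before mixing) with 1.2 mM PI substrate (pre-mix) and 300 microM ATP (pre-mix). Tris pH7.5 buffer with MgCl2, Triton X-100; 1 h reaction at ambient temperature.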
# GLS inh – blocks human kidney-isoform glutaminase activity; GLS enzymatic activity, qHTS titration; Potency, µM (series often up to 45.5 µM), inactives show at the top dose activity change, negative = inhibition, usual class: inhibitors; 0.21% of 410,000 active; also: potency is read from the fitted curve at half-maximal effect
# Target sequence (O94925 whole entry, looked up, canonical isoform): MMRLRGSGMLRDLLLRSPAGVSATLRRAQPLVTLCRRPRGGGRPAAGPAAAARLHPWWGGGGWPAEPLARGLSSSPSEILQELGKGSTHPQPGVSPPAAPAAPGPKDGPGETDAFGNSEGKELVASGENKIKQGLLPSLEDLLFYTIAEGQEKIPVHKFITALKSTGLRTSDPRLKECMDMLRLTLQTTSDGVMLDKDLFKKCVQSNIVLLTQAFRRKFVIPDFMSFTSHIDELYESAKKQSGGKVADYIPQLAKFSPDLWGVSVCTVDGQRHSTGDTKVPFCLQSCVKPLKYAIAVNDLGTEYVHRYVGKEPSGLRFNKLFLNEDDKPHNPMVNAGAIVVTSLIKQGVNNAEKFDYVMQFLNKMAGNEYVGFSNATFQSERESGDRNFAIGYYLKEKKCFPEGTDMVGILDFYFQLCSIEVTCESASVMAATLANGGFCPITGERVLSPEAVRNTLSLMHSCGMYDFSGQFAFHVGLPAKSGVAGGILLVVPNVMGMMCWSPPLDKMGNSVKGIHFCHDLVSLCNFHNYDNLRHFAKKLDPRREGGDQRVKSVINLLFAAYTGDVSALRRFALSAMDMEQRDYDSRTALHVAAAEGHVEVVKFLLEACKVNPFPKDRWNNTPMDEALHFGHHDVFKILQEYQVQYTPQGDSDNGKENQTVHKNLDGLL
#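 Assay buffer: 45 mM KH2PO4 pH 8.2, 0.02% Tween-20. hKGA acts on L-glutamine (1 mM solution added); product glutamate is reported by an oxidase/peroxidase Amplex Red coupling, with fluorescence taken at baseline and 30 min.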
# * marks the source's active call; other numbers are inactive results; i = inactive; ? = inconclusive; . = not tested or not shown; ! = a repeat was not active; [ ] = remark or other dose. Unless noted, calls follow the shape of the dose curve; as a rule, active = well fitted curve in the direction sought with a large enough effect; inconclusive = small, poorly fitted or top-dose-only effect, or another doubt; inactive = no such curve, though single readings can be large; an effect the other way counts as inactive or inconclusive. Unless noted, % is scaled to controls: 0 for no effect and ±100 for the full control effect.
SMILES,Tb PGK inh,USP1 inh,PI4K2A inh,GLS inh
COc1ccc(NC(=S)Nc2ccc3nsnc3c2)cc1,-10%,5.6µM*,?,26%
O=C(O)CN1C(=O)/C(=C/c2ccc(N3CCCCC3)o2)SC1=S,-29%,?,-19,11µM*
O=C(C1=C(O)C(=O)N(c2nc3ccc(Cl)cc3s2)C1c1ccco1)c1ccco1 (stereo unspecified),-18%,-23%,-13,18µM*
CO[C@@H]1[C@@H]([C@H](C)[C@@H]2O[C@@]3(CC[C@@](C)([C@H]4CC[C@@](C)([C@H]5O[C@H]([C@H]6O[C@](C)(O)[C@H](C)C[C@@H]6C)C[C@H]5O[C@H]5C[C@@H](OC)[C@H](OC)[C@@H](C)O5)O4)O3)C[C@@H](O)[C@@H]2C)O[C@@](O)(CC(=O)O)[C@H](C)[C@H]1OC,.,.,.,-1%
Cc1ccc(N2C(=O)[C@@H]3[C@H](C2=O)C2c4ccccc4C=CN2[C@@H]3C(=O)c2ccco2)cc1 (stereo partly specified),-2%,16µM*,-28,-13%
CCCCn1c(NC(C)=O)c(C#N)c2nc3ccccc3nc21,-7%,-22%,-6,0%
O=C1C(Cl)=C(Nc2ccc(O)cc2)C(=O)c2ccccc21,-5%,-24%,-7,1.3µM*
COc1ccc(C2=CC3=C(Br)C(=O)C(C)(OC(=O)c4ccc(Cl)nc4)C(=O)C3=CO2)cc1 (stereo unspecified),?,-32%,-15,-29%
Cc1cc(=O)n(-c2ccc(C(=O)O)cc2)[nH]1,-11%,-24%,-56*,5%
O=C1C(=Cc2ccc(Cl)cc2)CCc2ccccc21,.,.,?,-11%
CC(C)OC(=O)OCOP(=O)(CO[C@H](C)Cn1cnc2c(N)ncnc21)OCOC(=O)OC(C)C,.,.,-1,-4%
COc1ccc(C(c2c(C)[nH][nH]c2=O)c2c(C)[nH][nH]c2=O)cc1Br,0%,-19%,-8,20%
NNc1ccc([N+](=O)[O-])c2[nH][nH]c(=O)c12,?,-9%,-17,7.9µM*
CCOC(=O)c1c(C)sc(-c2c(-c3ccc4c(c3)OCCO4)[nH]c3c2c(=O)n(C)c(=O)n3C)c1O,i,16µM*,2,10%
COc1cc(OC)c(OC)cc1/C=C1\CC(C)C/C(=C\c2cc(OC)c(OC)cc2OC)C1=O (stereo unspecified),-2%,35µM*,0,-6%
O=S(=O)(Nc1ccc(Cc2ccncc2)cc1)c1ccc(Cl)cc1,-14%,-11%,-1,4%
COc1ccc(-c2cccc(NC(=O)c3ccco3)c2)nn1,-3%,-10%,-1,-6%
CSC1=NSC2=NC(=O)/C(=C\c3cccs3)C(=N)N12,-9%,-8%,1,-2%
COc1cc(C=NCc2ccccc2)ccc1O,-1%,-22%,8,25%
Cn1c(N2CCCCC2)nc2c1c(=O)n(Cc1cccc(Br)c1)c(=O)n2C,-9%,-15%,4,-8%
Oc1ccc(N=C/C=C/c2cccc(Br)c2)cc1-c1nc2ccccc2s1,-6%,?,5,14µM*
CCN(CC)c1ccc(NC(=O)c2ccco2)cc1,21%,-17%,-3,35%
COCCN(CCOC)Cc1c(O)ccc2c1O/C(=C\c1ccco1)C2=O,-9%,-18%,-8,-2%
Cc1nn(-c2ccccc2)c(C)c1C1C(C#N)=C(N)Oc2n[nH]c(C)c21 (stereo unspecified),5%,-19%,-3,20µM*
COc1ccc(NC2=C(NC(C)=O)C(=O)c3ccccc3C2=O)cc1,-13%,-12%,-1,-7%
SMILES,Tb PGK inh,USP1 inh,PI4K2A inh,GLS inh
COc1cc([C@@H]2c3cc4c(cc3[C@@H](O[C@@H]3O[C@H]5CO[C@H](C)O[C@H]5[C@H](O)[C@@H]3O)[C@H]3COC(=O)[C@H]23)OCO4)cc(OC)c1OP(=O)(O)O,.,.,.,2%
CC(C(=O)NC1C(=O)N2C(C(=O)O)=C(CSc3nnnn3C)CSC12)n1cc(Br)cn1 (stereo unspecified),?,-23%,-7,-8%
CCOC(=O)c1c(C)sc(-c2c(-c3ccc4c(c3)OCCO4)[nH]c3c2c(=O)[nH]c(=O)n3C)c1O,-1%,25µM*,11,11%
CCC1C/C(=C\c2cc(OC)c(OC)cc2OC)C(=O)/C(=C/c2cc(OC)c(OC)cc2OC)C1 (stereo unspecified),0%,?,-3,-7%
CCNc1ccc(Br)cc(C(=O)/C=C/c2ccc(Cl)cc2)c1=O,-9%,32µM*,3,-3%
CC/C(=C\C(=O)c1ccncc1)Nc1ccc(O)cc1,-4%,-6%,-50*,24%
CC1(C)O[C@@H]2C[C@H]3[C@@H]4CCC5=CC(=O)C=C[C@]5(C)[C@@H]4[C@@H](O)C[C@]3(C)[C@]2(C(=O)CO)O1,.,.,-4,.
Cc1ccccc1C(=O)N1CC/C(=N/OS(=O)(=O)O)c2ccc(Cl)cc21,.,.,.,6%
CCCN1C(=O)S/C(=C\c2ccc(N3CCOCC3)o2)C1=O,-3%,25µM*,-12,-21%
CCC(C)S(=O)(=O)c1oc(-c2cccs2)nc1S(=O)(=O)c1ccccc1 (stereo unspecified),-4%,?,30,-5%
COc1ccccc1C=C1CCc2ccccc2C1=O,.,.,-63*,-3%
Cc1ncc(C(O)c2ccc(N(C)C)cc2)n1Cc1ccccc1 (stereo unspecified),-4%,-17%,3,30%
O=[N+]([O-])c1ccc(Sc2cccc[n+]2[O-])c2nonc12,?,?,?,11µM*
COc1ccc(/C=N/n2c(-c3ccccc3)n[nH]c2=S)cc1,-6%,-13%,-1,-17%
Cc1ccc2nc(-c3ccccc3)cn2c1,?,0%,-70*,9%
Cc1cc(C)c(S(=O)(=O)c2ccccc2C)c(Cl)n1,i,0%,8,13µM*
O=C1Cc2ccccc2C(=O)N1,.,.,-56*,-11%
O=[N+]([O-])c1ccc(N2CCN(c3ccc(O)cc3)CC2)cn1,-1%,-19%,-8,10µM*
Nc1ccc(O)c(-c2nc3ccccc3s2)c1,0%,?,-1,?
O=C(Nc1ccc(F)cc1)Nc1ccc(N2CCOCC2)c2nonc12,-1%,-4%,-59*,?
O=c1cc2oc3cc(O)c(O)cc3c(-c3ccccc3O)c-2cc1O,?,?,-8,-26%
Cc1c(OCC(=O)N[C@@H](Cc2c[nH]c3ccccc23)C(=O)O)ccc2c1oc(=O)c1ccccc12,-8%,?,-2,-1%
COc1ccc(C2=CC3=C(Br)C(=O)C(C)(OC(=O)C4CCCC4)C(=O)C3=CO2)cc1 (stereo unspecified),18µM*,?,?,1%
Cc1ccc2c(c1)c1c3n2CCN(C(=O)CN2CCN(C)CC2)C3CCC1 (stereo unspecified),4%,2%,5,24%
CCOC1=C2[C@H](c3ccccc3)N(S(=O)(=O)c3ccc(C)cc3)C(C(C)(C)C)[C@H]2C(C#N)(C#N)C(C#N)(C#N)C1 (stereo partly specified),.,.,0,2.2µM*
SMILES,Tb PGK inh,USP1 inh,PI4K2A inh,GLS inh
CCOC(=O)c1ccc(N2CCN(c3ccccc3F)CC2)c(NC(=O)Nc2ccc(Cl)c(Cl)c2)c1,-5%,-6%,-9,-8%
O=C(O)[C@H](O)[C@@H](O)[C@H](O[C@@H]1O[C@H](CO)[C@H](O)[C@H](O)[C@H]1O)[C@H](O)CO,.,.,-4,.
CC1CC(=O)c2c(cc3c(-c4c(O)cc(O)c5c(O)c6c(cc45)OC(C)CC6=O)c(O)cc(O)c3c2O)O1 (stereo unspecified),-17%,32µM*,-21,?
CC/C=C\C/C=C\C/C=C\C/C=C\C/C=C\CCCC(=O)O,.,.,.,32µM*
COc1ccccc1CNC(=O)COC(=O)c1cc(-c2ccco2)nc2ccccc12,.,?,-53*,?
Oc1c(C=Nc2ccccc2)sc2ccccc12,?,-21%,?,7%
O=C(O)c1cc2ccccc2c2c1C(=O)c1ccccc1-2,-7%,-16%,-2,0%
